The nature of assay [1]: NFkB reporter suppression in cystic fibrosis bronchial cells – cell-based, uHTS hits, panel, cytotoxicity readout, dose response (AID 624344). Particulars: CF bronchial epithelial cells, PAF-induced NFkB reporter inhibition, with PAF, run 1; at 79 µM (top of the series) unless noted.
Experiment in assay [2]: as above
Conditions: CF bronchial epithelial cells, PAF-induced NFkB reporter inhibition, with PAF, run 2; at 79 µM (top of the series) unless noted.

For orientation: inhibition means the change of the read-out against control, counted positive when it falls.

For `COc1cc(C(=O)c2cc3c(cc2C)OCO3)cc(OC)c1OC`, the inhibition was 48.2% in assay [1] and 51.8% in assay [2].
The corresponding values for `COc1cc2c(c(OC)c1OC)-c1ccc(NCc3ccccc3)c(=O)cc1C(NC(C)=O)CC2` (stereo unspecified) are 94.4% and 112%.
In the case of `COc1cc(NC(=O)c2csc(-c3ccncc3)n2)cc(C(=O)Nc2cccc(C(F)(F)F)c2)c1`, the inhibition in assay [1] worked out at 102%; in assay [2], 105%.
Turning to `CN(c1ncnc(N)c1[N+](=O)[O-])C1CCS(=O)(=O)C1` (stereo unspecified), the results for the inhibition in assay [1] and in assay [2] were 96.8% and 104%, respectively.
The corresponding values for `CC1(Cc2ccc(F)cc2)C(=O)Nc2ccc(-c3cccnc3)cc21` (stereo unspecified) are 98.2% and 108%.
As to `c1cc(-c2cnc3cccnn23)c2cccnc2c1`, the figures for the inhibition in assay [1] and in assay [2] were 114% and 105%, respectively.
The corresponding values for `Cc1ccnc(NC(=O)CCCOc2cc(=O)n(C)c3ccccc23)c1` are 105% and 112%.
In the same order, the values of `CCOCC(=O)NC1CCc2cc(OC(=O)COCC)c(OC)c(OC)c2-c2ccc(SC)c(=O)cc21` (stereo unspecified) are 45.7% and 85.3%.
The corresponding values for `CN(C)C=Nc1c(C(=O)c2ccccc2)sc2nccc(N(C)C)c12` are 100% and 105%.
Consider `CCOC(=O)N1CCC(NC(=O)c2ccc3c(c2)N=C(C)c2c(C)ccc(C)c2S3)CC1`, for which the inhibition in assay [1] worked out at 92.2%; in assay [2], 115%.
On to `Cn1cccc1C(=O)NC(=O)COC(=O)c1ccc(S(C)(=O)=O)c([N+](=O)[O-])c1`, for which the inhibition in assay [1] was 92.6%; in assay [2], 98.1%.
The corresponding values for `C=C1C(=O)O[C@@H]2[C@H]3O[C@]3(C)CC/C=C(\C)CC[C@@H]12` are 101% and 99.4%.
In the same order, the values of `Cc1nc(N2CCC(C(N)=O)CC2)c2c(-c3cccs3)csc2n1` are 97.5% and 93.8%.
In the same order, the values of `Nc1ncnc(Sc2ccc(Cl)cc2)c1[N+](=O)[O-]` are 101% and 85.6%.
For `O=C(Nc1ccc(OCC(=O)N2CCOCC2)cc1)c1cncc(Br)c1`, the inhibition in assay [1] came to 90.4%; in assay [2] it was 98.9%.
In the same order, the values of `COc1ccccc1-c1cc(NC=O)c2ncc(-c3ccc(F)cc3)n2c1` are 97.7% [at 39.5 µM] and 75.8% [at 39.5 µM].
With `CN(CCC#N)C(=O)COC(=O)c1ccccc1C(=O)c1ccc(Cl)c([N+](=O)[O-])c1`, the inhibition in assay [1] is 96.7%; in assay [2] it was 105%.
In the same order, the values of `COc1ccc(Nc2nc(-c3cccs3)nc3ccccc23)cc1S(=O)(=O)N1CCOCC1` are 104% and 102%.
In the same order, the values of `Cc1ccc(N=Cc2cc3c(cc2O)OC(N)=C(C#N)C3c2ccccc2)cc1` (stereo unspecified) are 79.8% and 60.7%.
The corresponding values for `O=C(Nc1ccccc1N1CCOCC1)c1cc(-c2ccco2)nc2ccccc12` are 102% and 95.6%.
Turning to `O=C(Nc1ccc(Oc2ccc(NC(=O)Nc3ccc([N+](=O)[O-])cc3)cc2)cc1)Nc1ccc([N+](=O)[O-])cc1`, the values for the inhibition in assay [1] and in assay [2] were 101% and 114%, respectively.
The corresponding values for `CCOC(=O)c1c(C)c2c(=O)[nH]cnc2n1-c1ccccc1` are 110% and 104%.
For the compound `c1nc(NCc2ccc3c(c2)OCO3)c2cc(-c3ccoc3)ccc2n1`, the inhibition in assay [1] and in assay [2] was 102% each time.
Consider `COc1ccc(-c2cn[nH]c2-c2ccc(OCc3ccc([N+](=O)[O-])cc3)cc2O)cc1`, for which the inhibition in assay [1] stood at 105%; in assay [2], 115%.
In the same order, the values of `NC(=O)c1sc2nc3c(c(-c4ccco4)c2c1N)CCCC3` are 114% and 101%.
With `C[C@]12CCC(O)CC1CCC1C2CC[C@]2(C)C(c3cc(C(F)(F)F)n[nH]3)CCC12` (stereo partly specified), the inhibition in assay [1] came out at 121%; in assay [2] it was 99.6%.
The corresponding values for `Cc1c(C(=O)OC2CCCC2)[nH]c2c1C(=O)CC(c1ccco1)C2` (stereo unspecified) are 29% and 115%.
The corresponding values for `CN1CCC(OC(=O)c2cc3cc(Cl)cc(Cl)c3oc2=O)CC1` are 108% and 97.8%.
The corresponding values for `CN(C)CCCN(C(=O)CCS(=O)(=O)c1ccccc1)c1nc2cc3c(cc2s1)OCO3` are 88.7% and 73%.
For `O=C1N(c2ccccc2C(F)(F)F)O[C@]1(c1ccccc1)C1CCCCC1`, the figures for the inhibition in assay [1] and in assay [2] were 90.7% and 98.7%, respectively.
In the same order, the values of `CCOC(=O)C1=C(CC)Nc2ccccc2N=C1NC(=O)c1oc2ccccc2c1C` are 111% and 91.5%.
In the same order, the values of `CCOC(=O)c1c(C)[nH]c(C(=O)N/N=C/c2ccc(Br)cc2)c1C` are 89.5% and 83.1%.
The corresponding values for `O=[N+]([O-])c1ccc(O)c(C2CCCCC2)c1` are 117% and 103%.
With `CC(=O)OCCCNc1cc(Sc2ccc(Cl)cc2)c2nonc2c1[N+](=O)[O-]`, the values for the inhibition in assay [1] and in assay [2] were 100% and 113%, respectively.
As to `c1csc(Cc2nn3c(-c4ccncc4)nnc3s2)c1`, the inhibition is 115% in assay [1] and 102% in assay [2].
On to `C=Cc1ccc(CC2(C)C(=O)Nc3ccc(-c4cccnc4)cc32)cc1` (stereo unspecified), for which the inhibition in assay [1] is 113%; in assay [2] it was 102%.
In the same order, the values of `CC1(O)CC(c2ccc(Cl)cc2)=NN1C(=O)c1ccc(Cl)cc1` (stereo unspecified) are 109% and 78.5%.
The corresponding values for `CCOc1ccc(Nc2ncnc3ccc([N+](=O)[O-])cc23)cc1` are 102% and 107%.
In the same order, the values of `Cc1ccccc1S(=O)(=O)Cc1ccc(C(=O)N2CCN(c3cccc(C)c3C)CC2)o1` are 103% and 114%.
Consider `O=C(NCCCSc1ccccc1)c1cc(Cl)ccc1O`, for which the inhibition in assay [1] stood at 106%; in assay [2], 117%.
Regarding `Cc1cc(C)c2nc(C(F)(F)F)c(C#N)c(N)c2c1`, the figures for the inhibition in assay [1] and in assay [2] were 97.7% and 90.1%, respectively.
In the same order, the values of `CC(C)[C@H](CO)Nc1nc(NCc2ccc(S(N)(=O)=O)cc2)c2ncn(C(C)C)c2n1` are 107% and 110%.
Regarding `CCOC(=O)Nc1nc(-c2ccccc2)c(C(=O)c2ccccc2)s1`, the inhibition came to 99.4% in assay [1] and 78.8% in assay [2].
